# From PubChem BioAssay (NCATS)
# Records with an inconclusive call do not appear. Entries that show only a call come without a potency. Activity calls are given as the source filed them. The call rests on the fitted dose curve; tested in HEK293 reporter line.
# Assay: qHTS for Inhibitors of the Functional Ribonucleoprotein Complex (vRNP) of Lymphocytic Choriomeningitis Arenaviruses (LCMV): Viability assay - alamar blue signal for LCMV Primary Screen (AID 1347085); further: nearly all actives have a fitted effect of over 80% in size
# Details: alamar blue viability counter-screen, LCMV vRNP screen cells; series mostly up to 57.5 µM
# Potency means the concentration at half of the fitted maximal effect.
row,Structure (SMILES),Potency
1,CC1=C[C@@H]2c3cccc4[nH]cc(c34)C[C@H]2N(C)C1,inactive
2,C=C1C(=O)[C@@]23C(CC[C@@H]1[C@H]2O)[C@@]12CO[C@]3(O)[C@@H](O)[C@@H]1C(C)(C)CC[C@@H]2O (stereo not given in full),2170 nM (active)
3,CCN1C[C@]2(C)CC[C@H](OC)[C@]34C5C[C@@H]6CC[C@@](O)(C5C(=O)O6)C(C13)[C@@H](OC(=O)c1ccccc1)C24,inactive
4,Clc1ccc(COC(Cn2ccnc2)c2ccc(Cl)cc2Cl)c(Cl)c1 (stereo not given),inactive
5,C[C@@]12CCC(OS(=O)(=O)O)C[C@@H]1CCC1C2CC[C@]2(C)C(=O)CCC12 (stereo not given in full),inactive
6,C=C1C2C[C@]3(C4CC5[C@@]6(C)CC[C@H](O)[C@@]5(C3CC2=O)C4[N+]([O-])(CC)C6)[C@@H]1O (stereo not given in full),inactive
7,C1CC[C@H]([C@@]23C[C@H](C[C@H]4CCCN[C@H]42)[C@@H]2CCCCN2C3)NC1,inactive
8,COC1=C[C@]23CCCN2CCc2cc4c(cc2[C@@H]3[C@@H]1O)OCO4,inactive
9,CN(C/C=C/c1ccccc1)Cc1cccc2ccccc12,inactive
10,CC(C)c1cnn2c(NCc3ccccc3)cc(N[C@@H](CO)[C@H](O)CO)nc12,685 nM (active)
11,CO[C@@H]1C(N(C)C(=O)c2ccccc2)C[C@H]2O[C@]1(C)n1c3ccccc3c3c4c(c5c6ccccc6n2c5c31)C(=O)NC4=O (stereo not given in full),inactive
12,CCCOc1ccc2[nH]cc(C3=CCNCC3)c2n1,inactive
13,O=C1NCCc2[nH]c(-c3ccncc3)cc21,6110 nM (active)
14,CCC1CN2CCC1CC2C(O)c1ccnc2ccccc12 (stereo not given),inactive
15,Cc1c(-c2ccc(O)cc2)n(Cc2ccc(OCCN3CCCCCC3)cc2)c2ccc(O)cc12,inactive
16,COC(=O)C1=CO[C@@H](C)[C@@H]2CN3CC[C@]4(C(=O)Nc5c4ccc(OC)c5OC)[C@H]3C[C@H]12,inactive
17,CCCCC(C)(C)[C@H](O)C=C[C@H]1[C@H](O)CC(=O)[C@H]1CC=CCCCC(=O)O,inactive
18,O=C1CCC[C@H]2[C@H]3CCCN4CCCC(=CN12)[C@@H]34,inactive
19,O=C(NCCCCN1CCOCC1)c1cc2ccccc2o1,inactive
20,Cc1ccc(C(=O)Nc2cccc(C(F)(F)F)c2)cc1Nc1nc(-c2cccnc2)nc2c1cnn2C,inactive

row,Structure (SMILES),Potency
1,N#CC1(c2cccc(C(=O)Nc3cc(Oc4ccc5nc(NC(=O)C6CC6)sc5n4)ccc3F)c2Cl)CC1,inactive
2,C/C=C1/CN2CC[C@]34C(=C(C=O)[C@H]1C[C@@H]23)Nc1ccccc14,inactive
3,O=C1C[C@@H](c2ccc(O)cc2)Oc2cc(O)cc(O)c21,inactive
4,OC[C@@H]1[C@@H](O)[C@H](O)[C@H]2[C@@H](O)CCN21,inactive
5,C[N+](C)([O-])CCNc1ccc(NCC[N+](C)(C)[O-])c2c1C(=O)c1c(O)ccc(O)c1C2=O,inactive
6,Clc1ccc2c(c1)N=C(N1CCNCC1)c1ccccc1N2,inactive
7,O=C(O)CF,inactive
8,CC(C)c1nn(-c2c(Cl)cccc2Cl)c2nc(Cc3ccc(OCCO)cc3)[nH]c(=O)c12,153 nM (active)
9,CC1(C)OC1COc1c2occc2cc2ccc(=O)oc12 (stereo not given),inactive
10,CC(C)(O)C1OC2CCC3(C)C(O)(CCC4Cc5c([nH]c6ccccc56)C43C)C2=CC1=O (stereo not given),inactive
11,OCCCNc1cc(-c2ccnc(Nc3cccc(Cl)c3)n2)ccn1,769 nM (active)
12,COc1ccc(CCN(C)CCCC(C#N)(c2ccc(OC)c(OC)c2)C(C)C)cc1OC (stereo not given),inactive
13,CCN1C[C@]2(C)CC[C@H](OC)[C@@]34[C@H]1C1(OCO[C@@]15C[C@H](OC)C1C[C@]3(O)C5[C@H]1OC)[C@@H](O)[C@H]24,inactive
14,OC1(c2ccc(Cl)cc2)CCN(Cc2c[nH]c3ccccc23)CC1,inactive
15,O=S(=O)(c1cccc2c(Cl)cccc12)N1CCCNCC1,inactive
16,CS(=O)(=O)N(Cc1ccco1)CC(O)Cn1c2ccccc2c2ccccc21 (stereo not given),inactive
17,CN1C2CCC1CC(OC(=O)C1CCC(C(=O)OC3CC4CCC(C3)N4C)(c3ccccc3)c3ccccc31)C2 (stereo not given),inactive
18,O=S(=O)(c1cccc2c(I)cccc12)N1CCCNCC1,inactive
19,CNCC[C@H](Oc1ccc(C(F)(F)F)cc1)c1ccccc1,inactive
20,O=c1ccc2c(O)c3ccoc3cc2o1,inactive
